Compound activity (PubChem)
CRFR2-BP antag: antagonists of CRF-BP/CRF-R2 complex, primary screen, cell-based, HEK293, calcium dye fluorescence, uHTS | 350,000 tested, 0.59% active | inhibition, % at 11.8 µM | CRF-induced calcium fluorescence;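 active = inhibition of the ligand-induced calcium signal above about 50% at the single tested concentration, limit read from the data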
CRFR2-BP ag: agonists of CRF-BP/CRF-R2 complex, primary screen, cell-based, HEK293, calcium dye fluorescence, uHTS. AID 588473, 2011. CRF-binding protein / CRF receptor 2 complex (human). 350,000 tested, 0.46% active. activation, % at 13.2 µM. calcium dye fluorescence (FLIPR); percent of saturating CRF peptide response;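 active = activation of at least 50%, plus an integration ratio under a set limit after plate pattern correction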;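 note: plate controls were neutral control wells without compound for no effect and CRF at EC100 for full effect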
GRIN3A LBD mod: binders of NR3A ligand-binding domain, primary screen, biophysical, differential scanning fluorimetry, uHTS; Glutamate receptor ionotropic, NMDA 3A (GRIN3A) ligand-binding domain; NR3A LBD differential scanning fluorimetry, Tm shift; 0% = protein alone, 100% = glycine-bound protein; Tm shift relative to glycine control, % at 25 µM; 340,000 tested, 2.5% active; AID 1259313, 2017;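 active = melting temperature shift of at least 10% of the positive control shift, at one fixed dose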
ANO1 activ: TMEM16A chloride channel activators or potentiators, primary screen, cell-based, HTS | HEK293 TMEM16A/YFP-H148Q/I152L, iodide quench fluorescence; stronger effect = lower value | B-score at 10 µM | AID 623877, 2012 | 340,000 tested, 0.3% active | Anoctamin-1 (Mus musculus), Q8BHY3;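 active = fluorescence-ratio B-score plate-corrected deviation score at least 3 library SD below zero, with starting fluorescence score within 5 deviations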;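 note: channel opened by trigger with iodide after compound preincubation; score built on the fluorescence ratio of max minus min over baseline; more negative score means more quench and so TMEM16A activation or potentiation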
MPTP inh: mitochondrial permeability transition pore inhibitors, primary screen, biochemical, isolated mouse mitochondria, absorbance. Ca2+ swelling absorbance, 30 min. inhibition, % at 10 µM. 360,000 tested, 1.4% active. AID 602449, 2012;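 active = inhibition of 50% or more, scaled per plate between neutral and stimulator controls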;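 note: 0% = DMSO wells given calcium and 100% = 1 mM EGTA wells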
ANO1 block: TMEM16A chloride channel inhibitors, primary screen, cell-based, HTS; Anoctamin-1 (Mus musculus), Q8BHY3; HEK293 TMEM16A/YFP iodide influx fluorescence, ionomycin; normalized B-score (activity score, 25-100; higher = stronger inhibition) at 10 µM; 310,000 tested, 1.2% active;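 active = ratio plate-corrected score three or more library SD toward inhibition, starting fluorescence score within five deviations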;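 note: score derived from kinetic fluorescence span divided by baseline fluorescence per well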
The depositor's hits bear a star; i = inactive; x = no result shown. The list is not random: actives were taken first. Their share in the collection is about 5.1%.

SMILES | CRFR2-BP antag | CRFR2-BP ag | GRIN3A LBD mod | ANO1 activ | MPTP inh | ANO1 block
O=C(CSc1nnc(-c2ccccc2)c2ccccc12)NCC1CCCO1 (configuration not stated) | x | x | x | -6.82* | -0.2 | i
CCOc1ccc(CN2CCC(n3nccc3NC(=O)c3ccccc3OC)CC2)cc1 | -19.6 | -1.8 | 0.6 | i | -0.3 | i
COc1ccccc1Oc1cc(-n2nc(C)cc2C)ncn1 | 16.2 | 3.1 | 10.4* | i | 5.1 | i
CCOc1ccc(N=C2SC(C(=O)Nc3ccccc3C#N)C(N)=C2C(=O)Nc2ccc(Cl)cc2)cc1 (configuration not stated) | -31.9 | 6.5 | 26.7* | i | 22.8 | i
CN(CC(=O)Nc1ccccc1Cl)C(=O)c1cc(C2CC2)nn1-c1ccccc1 | 4.9 | -1.8 | 1.1 | i | 0.7 | x
Cc1nn(-c2ccccc2)cc1/C=N/NC(=O)c1cccs1 | -3.8 | 0.8 | 20.1* | i | 2.2 | i
O=C(O)c1cccc2cc(-c3ccccc3)oc(=O)c12 | 22.6 | 0.1 | 2.5 | i | 0.9 | i
COc1ccc(-c2c[n+]3c(n2-c2ccc(C)cc2)CCCCC3)cc1 | 2.5 | 3.5 | -1.5 | i | 5.3 | 25*
COc1ccc2nc3n(c(=O)c2c1)-c1ncccc1C(=O)NC3C (configuration not stated) | -10.9 | -0.8 | x | x | 0.1 | x
Oc1ccc2c(c1)c1ccccc1c1ncccc21 | -25.1 | -3.0 | 30.8* | i | 3.0 | x
Cc1ccc(Nc2nc(C)c(CCC(C)C)c(=O)[nH]2)cc1 | 26.9 | -0.8 | -1.4 | i | 5.4 | i
O=C(O)c1cc(C(=O)O)cc(-c2ccc(/C=c3/sc4nc5ccccc5n4c3=O)o2)c1 | -61.8 | 26.2 | 10.1* | i | x | x
CCOC1=C(C#N)CC2(CC1)c1ccccc1-c1ccccc12 | -4.8 | 0.4 | 0.8 | i | -1.1 | x
Cc1ccc(C)c(C(O)c2ncc(-c3ccc(C(F)(F)F)cc3)[nH]2)c1 (configuration not stated) | x | x | x | x | 3.0 | x
CCOC(=O)C1=C(COC(=O)/C=C/c2cccc(F)c2)NC(=O)NC1C (configuration not stated) | -16.3 | 2.5 | 3.3 | i | -0.2 | x
Nc1ncnc2c1ncn2[C@@H]1O[C@H](CNCc2cccc(C#Cc3ccccc3)c2)[C@@H](O)[C@H]1O | -8.7 | -0.2 | 12.7* | x | 5.6 | x
COc1ccccc1C(C(=O)NC1CCCC1)N(C(=O)c1csnn1)C1CC1 (configuration not stated) | 4.8 | -0.7 | 1.0 | i | 0.5 | i
O=c1oc(-c2ccc(O)c(O)c2)cc2cccc(O)c12 | -17.8 | -0.5 | 23.8* | i | 9.0 | x
CC1=C(C(=O)N2CCCCCC2)CC(CC(=O)NCCN2CCOCC2)C(=O)N1CCCN1CCCC1=O (configuration not stated) | x | x | x | x | 0.5 | x
COc1cc(OC)cc(C(=O)NNC(=O)c2cc(S(=O)(=O)N3CCOCC3)ccc2F)c1 | -4.8 | 0.8 | 0.3 | i | 0.2 | x
COc1ccc(C(=O)Nc2ccccc2C(=O)N/N=C/c2cccc3ccccc23)cc1 | -9.9 | 0.4 | 13.6* | i | 9.5 | i
O=C(Nc1ccc(NC(=O)c2cccs2)cc1)c1ccc(Br)o1 | -14.6 | 1.4 | 24.3* | i | 1.8 | i
CCN(CC)c1c([N+](=O)[O-])c(=O)n(CC)c2ccccc12 | 22.9 | -2.3 | -0.2 | i | 4.3 | i
Cc1ccc(S(=O)(=O)N2CCN(C(=O)CN3C(=O)NC(C)(c4ccc5ccccc5c4)C3=O)CC2)cc1 (configuration not stated) | 2.8 | 0.9 | 1.4 | i | -0.9 | x
Cc1ccc(C(=O)NNC(=O)COC(=O)COc2ccccc2C#N)cc1 | -9.0 | 0.4 | -2.2 | i | 0.3 | x
SMILES | CRFR2-BP antag | CRFR2-BP ag | GRIN3A LBD mod | ANO1 activ | MPTP inh | ANO1 block
C#CCSc1nc(C)cc(C(=O)OCC)c1C#N | 82.2* | -5.9 | 0.9 | i | -1.6 | i
O=C(Nc1nc2cc3c(cc2s1)OCCO3)c1cccc(N2C(=O)CCC2=O)c1 | -33.6 | -2.9 | -1.6 | i | -0.4 | i
O=C(COC(=O)c1nc(Cl)c(Cl)c(Cl)c1Cl)NCc1ccccc1 | 11.0 | -1.6 | -1.6 | i | 0.2 | x
OC(c1ccc(-c2ccccc2)cc1)c1ncc(-c2ccc(C(F)(F)F)cc2)[nH]1 (configuration not stated) | x | x | x | x | 5.1 | x
Cc1ccc(NC(=O)COc2ccccc2C#N)cc1S(=O)(=O)N1CCCCCC1 | -2.1 | 2.1 | -4.5 | i | 1.1 | x
CCOC(=O)c1c(NC2OC(=O)c3c2ccc(OC)c3OC)sc(C(=O)OC(C)(C)C)c1C (configuration not stated) | -12.1 | -0.1 | 18.1* | i | 0.1 | i
O=C(/C=C/c1ccccc1)Nc1cccc(C(=O)NCCCCc2ccccc2)c1 | 13.7 | 0.1 | 26.9* | x | 3.1 | x
O=C(CN1CCN(S(=O)(=O)c2ccccc2)CC1)N1CCc2ccccc21 | -5.3 | -3.6 | 4.5 | i | -0.8 | x
O=C(N/N=C/c1c(O)ccc2ccccc12)Nc1ccccc1 | -8.8 | 2.1 | 39.4* | i | x | i
COc1cccc(C(=O)N2CCC2(C)C(=O)NC(C)C)c1 (configuration not stated) | x | x | x | x | -1.5 | x
COc1ccc(OCc2nnc(SCC(=O)Nc3ccccc3C#N)o2)cc1 | 4.0 | -0.6 | -2.2 | i | -2.8 | i
Cc1nonc1CN(C)C(=O)CC1C(=O)NCCN1Cc1ccccc1F (configuration not stated) | -9.9 | 1.3 | 11.1* | i | -0.4 | i
CN(CC(=O)Nc1ccc(F)c(F)c1F)C(=O)C1=NN(c2ccccc2)C(=O)CC1 | 11.6 | -0.6 | -0.1 | i | -1.3 | x
COc1ccc(-c2c(C#Cc3ccc(N(C)C)cc3)c3ccccc3n2C)cc1 | 7.4 | -1.9 | -0.2 | i | 1.8 | x
CCOc1ccc(N2C(=O)Nc3ccc(Br)cc3C2(O)C(=O)NCCCN(C)C)cc1 (configuration not stated) | -3.7 | -0.1 | 12.0* | i | 0.3 | i
Cc1ccc(C2C=C(c3ccccc3)Nc3nc(N4C(=O)CCC4=O)nn32)cc1 (configuration not stated) | -0.6 | 80.6* | -0.8 | i | -0.7 | x
O=C(OCCN1C(=O)c2ccccc2C1=O)c1cccc(OC(F)F)c1 | 99.8* | -3.4 | 3.0 | i | -2.4 | i
Nc1nonc1N/N=C\c1ccccc1 | -14.9 | -1.7 | 17.5* | i | 6.0 | i
NC(=O)c1ccc(NS(=O)(=O)c2ccc(S(=O)(=O)N3CCCC3)cc2)cc1 | -7.9 | -0.6 | x | x | -1.3 | x
COCCN1Cc2cccc(C(=O)Nc3cc(OC)ccc3OC)c2C1=O | -34.6 | 60.5* | 2.8 | i | -0.3 | i
CCOc1ccc(C2/C(=C(\O)c3ccc4c(c3)OCCO4)C(=O)C(=O)N2CCCN2CCOCC2)cc1OC (configuration not stated) | -11.9 | 2.1 | -5.9 | i | -1.0 | i
